According to ChEMBL document CHEMBL1157539, “Thousands of chemical starting points for antimalarial lead identification” (Nature, 2010):

test system: Plasmodium falciparum; assay: GSK_TCMDC: Inhibition of Plasmodium falciparum 3D7 in whole red blood cells, using parasite LDH activity as an index of growth. Test compounds present at 2uM; format: functional

SMILES | Inhibition
Cc1ccnc(NC(c2cccc(OCc3ccccc3)c2)c2ccc3cccnc3c2O)c1 (stereo not given) | 95%
COc1cc(OC)cc(-c2nn(-c3ccc([N+](=O)[O-])cc3C#N)c(=S)n2CC2CCCO2)c1 (stereo not given) | 98%
COc1cc2nc(Nc3ccc(C)cc3)nc(Nc3ccc(C)cc3)c2cc1OC.Cl | 100%
Cc1cc([N+](=O)[O-])ccc1NC(=O)Nc1cccc(C(F)(F)F)c1 | 100%
Cl.ON=C1CCc2cc(-c3[nH]c(-c4cccc(OCCNCc5ccc(F)cc5)c4)nc3-c3ccncc3)ccc21 | 89%
COc1ccc(Cl)cc1-c1nc(C(=O)NCCN2CCCCC2)c(C(C)C)s1.O=C(O)C(F)(F)F | 100%
CCC(Cc1cnc2nc(N)nc(N)c2n1)c1ccc(C(=O)O)cc1 (stereo not given) | 93%
NC(=O)C1CCN(Cc2ccc(-c3ccc(-c4nc5cc(C(F)(F)F)ccc5[nH]4)cc3)cc2)CC1.O=C(O)C(F)(F)F | 100%
O=C(Nc1ccc(Cn2ncc(N3CCCNCC3)c(Cl)c2=O)cc1)Nc1ccc(-c2ccccc2)cc1 | 93%
Cl.O=C(/C=C/c1ccc(Cl)c(Cl)c1)N1CCC(CN2CCC(c3c[nH]c4ncccc34)CC2)CC1 | 84%
COc1cc(F)c2ncc(C#N)c(CCN3CCC(NCc4ccc5c(c4)OCCO5)CC3)c2c1.Cl | 97%
O=C(/C=C/c1ccc(Cl)c(Cl)c1)NC1CCN(Cc2ccc(O)cc2)CC1.O=C(O)C(F)(F)F | 100%
Cc1ccnc(-n2c(C)cc(C=C3SC(=Nc4ccccc4)N(Cc4ccco4)C3=O)c2C)c1 | 99%
Cc1c(F)cc(C(=O)NC2CC2)cc1-c1ccc2c(c1)c(C)nn2S(=O)(=O)c1cccs1 | 91%
C=C[C@]1(C)C[C@@H](OC(=O)c2cncn(COC)c2=O)[C@]2(C)[C@H](C)CC[C@]3(CCC(=O)[C@H]32)[C@@H](C)[C@@H]1O | 96%
NC1CCN(c2nc(NCCCc3ccc(O)cc3)nc(NCc3ccccc3-c3ccc(C(F)(F)F)cc3)n2)CC1.O=C(O)C(F)(F)F | 100%
Br.Oc1ccc2nc(N3CCNCC3)nc(NCCCc3ccccc3)c2c1 | 100%
OC(CNCc1ccccc1OCc1ccccc1)c1cccc(Cl)c1 (stereo not given) | 100%
COc1cc(NCC(C)CNCc2cn(Cc3ccccc3)c3ccccc23)nc2ccccc12 (stereo not given) | 90%
O=C(NC1CCN(Cc2ccccc2)CC1)c1ccc(-c2nc3cc(Cl)c(Cl)cc3[nH]2)c(F)c1 | 100%

SMILES | Inhibition
CCOC(=O)c1cc(C(=O)NCCCCN2CCC(c3ccc(CC)cc3OCC)CC2)ccc1-c1ccc(C(F)(F)F)cc1 | 99%
O=C(Nc1ccc(F)c([N+](=O)[O-])c1)Nc1cc(C(F)(F)F)ccc1Cl | 100%
Cc1ccc(F)c(CN2CCC(N3CC(c4ccccc4)(c4ccccc4)OC3=O)CC2)c1Cl | 95%
NC1CCN(Cc2cccc(-c3csc(-c4nc5ccccc5[nH]4)c3)c2)C1.O=C(O)C(F)(F)F (stereo not given) | 99%
O=C(C=Cc1ccc(-c2ccccc2)cc1)N1CCC(CCN2CCC(c3c[nH]c4ccccc34)CC2)CC1 | 87%
CCC(C)c1ccc(NC(=O)c2ccc(S(=O)(=O)Nc3ccc(OC)c(N4CCN(CC5CC5)CC4)c3)cc2)cc1.O=C(O)C(F)(F)F (stereo not given) | 94%
CN(C)c1ccc(CN2CCCCC(NC(=O)c3cc(-c4ccccc4Cl)cs3)C2)cc1.O=C(O)C(F)(F)F (stereo not given) | 91%
CC(O)C(=O)O.COc1cc(Cc2cnc(N)nc2N)c2c(c1OC)OC(C)(C)C=C2 | 93%
Cc1ccccc1C1CCN(C2CCC(NC(=O)/C=C/c3c[nH]c4ccccc34)CC2)CC1 (stereo not given) | 100%
O=C(O)C(F)(F)F.O=S(=O)(NCCN1CCCC1)c1ccc(-c2cccc(CNCc3ccccc3)c2)s1 | 94%
COc1ccc(CN2CCCN(Cc3cccc(NC(=O)c4ccc5ccccc5c4)c3)CC2)cc1.O=C(O)C(F)(F)F | 93%
COc1ccc2nccc(N3CCC(CCNCc4ccc5c(n4)NC(=O)CO5)CC3)c2c1.Cl | 100%
Cc1cc(C(=O)Nc2ccc3c(c2)CCN3C2CCN(Cc3csc4ccccc34)C2)no1 (stereo not given) | 96%
COc1ccc2ncc(C#N)c(CCN3CCC(NCc4ccc5c(c4)OCCO5)CC3)c2c1.Cl | 96%
Cc1n[nH]c2cc(F)c(-c3cc(OC[C@@H](N)Cc4ccccc4)cnc3-c3ccoc3)cc12.O=C(O)C(F)(F)F | 95%
O=C(NC1CCCc2ccccc21)C1CCCN(C(=O)c2ccc(O)c(-c3ccc(Cl)c(Cl)c3)c2)C1 (stereo not given) | 88%
O=C(Nc1ccc(Cl)c(Cl)c1)Nc1ccc2nccc(N3CCN(Cc4ccccc4)CC3)c2c1 | 100%
CCOC(=O)c1ccc(-c2cnc(N)c(-c3nc4cccc(C)c4[nH]3)c2)cc1 | 100%
COC(=O)CCCCOc1c(OC)cc(Cc2cnc(N)nc2N)cc1OC | 93%
O=C(/C=C/c1ccc(Cl)c(Cl)c1)NCCCCCN1CC[C@H](NC(=O)c2sc3ccccc3c2Cl)C1 | 97%
